PubChem BioAssay AID493029 (Johns Hopkins Ion Channel Center, 2011)
Hit rate of the full screen: of about 1,000 compounds, about 140 (14%) were called active. No rule for the calls is given here. The sample as a whole holds a higher share of actives than the screen did.

Assay: thallium flux change in parental CHO cells, counter-screen for KCNQ2 inhibitor project (AID 493029);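 as to activity change: 0% = vehicle negative controls with stimulus buffer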
Conditions: at 10 µM; stronger effect = lower value

Compound | activity change
CN(C)CC1Oc2ccccc2OC1(O)c1ccccc1 (configuration not stated) | -23% (active)
O=C(NC(c1ccc(Cl)cc1)P(=O)(Oc1ccccc1)Oc1ccccc1)OCc1ccccc1 (configuration not stated) | inactive
